From PubChem BioAssay (EPA / NIEHS)
Records with an inconclusive call do not appear. Calls of active or inactive are those of the source. How the source made its calls: active means hit-call score of the fitted dose curve at least 0.9, where 1 is the maximum; inconclusive means response in the unintended direction; inactive means score below 0.9.

Target: PGR (gene 5241) (UniProt P06401)
Assay: TOX21_PR_BLA_Followup_Antagonist_ratio: Tox21 HEK293 Progesterone Receptor (PR) Antagonism Beta-lactamase Follow-Up Assay, Ratio (AID 2283934)
How it was run: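 HEK293T PR-UAS-bla, 2% CS-FBS; 6 hr plating, then cpd + R5020 (1 nM final), 16 hr 37C/5% CO2. B/G FRET substrate 2 h RT. Ratio ch2/ch1 vs DMSO; CellTiter-Glo viability multiplexed, autofluorescence checked.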

Chain of PGR (gene 5241) (P06401 whole entry, looked up): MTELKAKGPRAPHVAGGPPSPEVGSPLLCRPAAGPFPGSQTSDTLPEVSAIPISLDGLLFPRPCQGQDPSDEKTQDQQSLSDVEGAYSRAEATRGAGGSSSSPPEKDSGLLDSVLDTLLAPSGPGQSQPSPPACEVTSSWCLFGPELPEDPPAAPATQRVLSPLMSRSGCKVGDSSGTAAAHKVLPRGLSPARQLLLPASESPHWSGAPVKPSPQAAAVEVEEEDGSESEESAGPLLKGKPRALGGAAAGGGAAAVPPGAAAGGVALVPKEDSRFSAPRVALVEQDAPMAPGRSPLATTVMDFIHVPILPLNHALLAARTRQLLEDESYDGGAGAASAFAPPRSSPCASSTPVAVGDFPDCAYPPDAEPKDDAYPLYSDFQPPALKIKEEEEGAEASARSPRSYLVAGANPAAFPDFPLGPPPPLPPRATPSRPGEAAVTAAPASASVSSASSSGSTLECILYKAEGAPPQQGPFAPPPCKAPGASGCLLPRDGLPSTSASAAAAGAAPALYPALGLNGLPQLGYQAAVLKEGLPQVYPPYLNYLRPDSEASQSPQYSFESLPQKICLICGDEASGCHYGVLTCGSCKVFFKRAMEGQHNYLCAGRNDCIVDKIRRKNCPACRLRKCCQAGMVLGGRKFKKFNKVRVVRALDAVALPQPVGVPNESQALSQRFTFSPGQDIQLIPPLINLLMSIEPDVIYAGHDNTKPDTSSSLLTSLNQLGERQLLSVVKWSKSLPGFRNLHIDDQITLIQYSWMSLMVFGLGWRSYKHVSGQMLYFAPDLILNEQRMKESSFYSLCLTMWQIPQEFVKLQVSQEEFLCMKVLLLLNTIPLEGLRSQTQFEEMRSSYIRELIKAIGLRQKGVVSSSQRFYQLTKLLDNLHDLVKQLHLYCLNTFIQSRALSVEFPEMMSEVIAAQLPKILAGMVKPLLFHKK

Row | SMILES | AC50
1 | Cc1ccc2oc(CN(Cc3ccccc3)C(=O)Nc3c(F)cc(F)cc3F)c(-c3ccc(Cl)cc3)c2c1 | 1950 nM (active)
2 | O=C(O)Cc1cc(I)c(Oc2ccc(O)c(I)c2)c(I)c1 | 21500 nM (active)
3 | C[C@]12CC[C@@H]3c4ccc(O)cc4CC[C@H]3[C@@H]1CCC2=O | 1420 nM (active)

Tested on: not listed separately
Assay: TOX21_PR_BLA_Followup_Agonist_viability: Viability Assessment in the Tox21 HEK293 Progesterone Receptor (PR) Agonism Beta-lactamase Follow-Up Assay (AID 2283935);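 further: cells exposed to compound for 16 hr at 37 °C; signal loss means lower viability so actives are cytotoxic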
How it was run: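 HEK293T PR-UAS-bla, 3,000 cells/well, 2% CS-FBS; 6 hr pre-incubation; cpd in DMSO, 16 hr 37C; LiveBLAzer 2 hr RT, then CellTiter-Glo 30 min RT, luminescence. Decrease = lost viability.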

Row | SMILES | outcome
4 | Cc1ccc2oc(CN(Cc3ccccc3)C(=O)Nc3c(F)cc(F)cc3F)c(-c3ccc(Cl)cc3)c2c1 | inactive
5 | O=C(O)Cc1cc(I)c(Oc2ccc(O)c(I)c2)c(I)c1 | inactive
6 | C[C@]12CC[C@@H]3c4ccc(O)cc4CC[C@H]3[C@@H]1CCC2=O | inactive

Tested on: not listed separately
Assay: TOX21_PR_LUC_Followup_Agonist_viability: Viability Assessment in the Tox21 HEK293 Progesterone Receptor (PR) Agonism Luciferase Follow-Up Assay (AID 2283941);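 further: loss of signal means cytotoxicity so actives lower viability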
How it was run: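 Cells were kept 5 days in charcoal-stripped serum medium before plating HEK293-PR-A-luc at 3,000 cells/well. After 5 h they received DMSO-dissolved compound and incubated 16 h at 37C. Viability was taken from CellTiter-Glo ATP luminescence.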

Row | SMILES | outcome
7 | Cc1ccc2oc(CN(Cc3ccccc3)C(=O)Nc3c(F)cc(F)cc3F)c(-c3ccc(Cl)cc3)c2c1 | inactive
8 | O=C(O)Cc1cc(I)c(Oc2ccc(O)c(I)c2)c(I)c1 | inactive
9 | C[C@]12CC[C@@H]3c4ccc(O)cc4CC[C@H]3[C@@H]1CCC2=O | inactive
